MBD2 DNA inh: MBD2-methylated oligo binding inhibition. Q9UBB5. TR-FRET, MBD2 binding to methylated oligonucleotide. inhibition, % at 4.4 µM. actives 0.31% (n = 370,000). AID 686964; in the data active means inhibition above about 13%
Target sequence (Q9UBB5 whole entry, looked up): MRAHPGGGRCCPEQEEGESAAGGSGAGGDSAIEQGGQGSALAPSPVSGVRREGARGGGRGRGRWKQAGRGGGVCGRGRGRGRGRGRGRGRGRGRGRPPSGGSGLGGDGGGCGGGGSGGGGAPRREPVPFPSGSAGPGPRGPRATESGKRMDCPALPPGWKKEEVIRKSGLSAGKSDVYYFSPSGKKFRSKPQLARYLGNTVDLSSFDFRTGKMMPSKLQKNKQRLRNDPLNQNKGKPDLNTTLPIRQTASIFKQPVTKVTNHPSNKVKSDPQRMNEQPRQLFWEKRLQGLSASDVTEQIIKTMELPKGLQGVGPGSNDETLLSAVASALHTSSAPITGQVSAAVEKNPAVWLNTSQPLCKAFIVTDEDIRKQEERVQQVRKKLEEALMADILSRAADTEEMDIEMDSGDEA
DNMT1 inh: blocks human DNA methyltransferase DNMT1. P26358. DNMT1 molecular beacon, Hinp1I cleavage, fluorescence. inhibition (reported as % activation of signal), % at 10 µM. actives 0.83% (n = 360,000). AID 588458; in the data active means inhibition above about 50%
LEDGF integ inh: blocks HIV-1 LEDGF/p75-dependent DNA integration; TR-FRET IN-LEDGF/p75 DNA integration, Eu/Cy5; inhibition, % at 3.7 µM; actives 0.64% (n = 370,000); AID 743269;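 active means inhibition above the screen-wide mean plus 3 SD, cut at about 13% in these data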;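 further: signal is the Cy5 over europium emission ratio at 671 and 618 nm; 0% = plate median of compound wells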
UHRF1 MBD2 ctr: human UHRF1 methylated DNA binding inhibitors; AID 687016; actives 0.75% (n = 370,000); UHRF1 binding to methylated oligo, TR-FRET; inhibition, % at 4.4 µM; Q96T88; in the data active means inhibition above about 21%;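 further: UHRF1 SRA domain binding a hemimethylated CpG hairpin DNA probe; 0% = median of test compound wells and 100% = reference inhibitor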
rCAG RNA binder: molecules binding r(CAG) RNA repeats. r(CAG) RNA repeat, TO-PRO-1 dye displacement fluorescence. inhibition, % at 3 µM. actives 1.3% (n = 370,000);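 active means inhibition above the plate cutoff, the mean of all test compounds on that plate plus 3 SD, cut at about 35% in these data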;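 further: 0% = DMSO alone and 100% = 100 µM mitoxantrone as full dye displacement; higher means more dye released from RNA so lower well fluorescence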
PG9 binder: small molecules binding HIV-1 gp120 antibody PG9 | TR-FRET gp120-PG9 antibody binding | inhibition, % at 6.7 µM | actives 0.43% (n = 360,000) | AID 624416; in the data active means inhibition above about 8.5%
PG9 bind confirm: PG9 antibody binding, confirmed. shares compounds with PG9 binder. TR-FRET PG9 antibody binding, biochemical. inhibition, % at 6.7 µM. actives 90% (n = 1,500). AID 651571; in the data active means inhibition above about 9%
PGV04 counter: PGV04 control antibody binding, counter-screen; TR-FRET PGV04 antibody-gp120 binding, biochemical; shares compounds with PG9 binder; actives 95% (n = 1,500); inhibition, % at 6.7 µM; AID 651604; in the data active means inhibition above about 9.5%
PG9 binder DR: small molecules binding HIV-1 gp120 antibody PG9; shares compounds with PG9 binder; TR-FRET PG9 antibody-gp120 binding inhibition; IC50, µM; 95 tested, under 10 active; AID 651848; in the data active means IC50 below about 10 µM
PGV04 binding DR: binds control antibody PGV04 in PG9 counter-screen | IC50, µM | actives 20% (n = 95) | AID 651937 | shares compounds with PG9 binder | TR-FRET binding to control antibody PGV04
PG126 DR counter: counter-screen for PG9 binders: binding to control antibody PG126; TR-FRET binding to antibody PG126, counterscreen; shares compounds with PG9 binder; IC50, µM; actives 20% (n = 95); AID 651939
The depositor's hits bear a star; i = inactive; . = no result shown. Only some compounds are listed: those with a hit (about 3.5% of all), similar ones and a draw of the others. Unless noted, no stated cut-off is given here; in the data, active means IC50 below about 9 µM; inactive means the rest.

SMILES	MBD2 DNA inh	DNMT1 inh	LEDGF integ inh	UHRF1 MBD2 ctr	rCAG RNA binder	PG9 binder	PG9 bind confirm	PGV04 counter	others
O=C1C(=O)N(Cc2cccnc2)C(c2cccc(F)c2)/C1=C(/O)c1ccc2c(c1)OCO2 (stereo unspecified)	3.7	0.3	1.0	-0.2	-3.2	21.2*	43.9*	51.9*
O=C(O)c1[nH]c2ccccc2c1CC(=O)N1CCN(c2ccccc2)CC1	4.1	1.5	-0.8	-2.4	9.5	-4.9	.	.
CCOC(=O)C1(C(=O)OCC)C(C)CC(=O)N1c1ccccc1OC (stereo unspecified)	-0.9	-1.4	0.8	-1.2	1.4	-0.3	.	.
COCCNc1nc2sc3c(c2c(=O)n1Cc1ccco1)CCCCC3	4.4	.	-0.9	3.3	-3.0	8.7*	10.2*	11.0*
O=C(C1=C(O)C(=O)N(CCCn2ccnc2)C1c1cccc(Br)c1)c1ccco1 (stereo unspecified)	-5.5	0.1	4.4	-7.8	15.7	14.4*	14.5*	14.8*
O=C(/C=C/c1ccco1)NC(=S)Nc1ccccc1	1.3	1.0	0.9	8.9	11.7	0.3	.	.
COc1ccc(Cn2ccnc2SCC(=O)Nc2ccc(F)cc2F)cc1	-1.1	3.3	6.0	-0.7	-2.3	-0.3	.	.
COc1ccc(-n2c(=S)[nH]c3c(oc4ccccc43)c2=O)cc1	0.2	-2.0	-0.8	-2.2	4.3	25.9*	13.3*	11.7*	PG9 binder DR=>67.1;PGV04 binding DR=i;PG126 DR counter=i
CCCc1cc(=O)oc2cc(OCC(=O)Nc3ccc(S(N)(=O)=O)cc3)ccc12	-1.2	32.3	2.1	-0.1	16.1	17.7*	23.9*	22.5*	PG9 binder DR=>67.1;PGV04 binding DR=>67.1;PG126 DR counter=>67.1
NC(=S)N=Nc1c(O)[nH]c2ccc(F)cc12	-11.5	-1.9	0.2	-12.1	1.4	-5.6	.	.
O=C(COC(=O)c1ccccc1C(=O)c1ccc(Cl)cc1)NC(c1ccccc1)c1ccccc1	8.3	-3.9	2.0	3.9	23.8	17.0*	24.5*	47.2*
Nc1ncnc2c1ncn2[C@@H]1O[C@H](C(=O)N[C@@H](CO)Cc2ccccc2)[C@@H](O)[C@H]1O	5.6	2.5	1.9	-0.8	-0.3	0.3	.	.
COc1ccccc1N=c1oc2cc(O)ccc2cc1C(=O)NCC1CCCO1 (stereo unspecified)	-4.7	-3.9	-3.5	-3.9	10.9	-1.7	.	.
CC1CCC2(CC1)CCN(CCCOC(=O)Nc1cccc(C(F)(F)F)c1)C2=O (stereo unspecified)	3.7	.	-0.5	1.4	-1.5	.	.	.
Cc1cc(NC(=O)CSc2nc(C(C)(C)C)nc3ccccc23)no1	-1.9	5.0	-1.9	-0.8	-1.3	36.4*	43.6*	54.7*
CC(=O)c1cccc(N/C=C\c2nnnn2-c2ccc(F)cc2)c1	4.4	-1.8	0.1	4.6	-3.0	16.6*	10.8*	19.8*
O=C(Nc1ccc(F)cc1Cl)c1ccc2c(=O)n3c(nc2c1)CCCCC3	-2.9	4.3	-1.9	0.1	-6.0	29.4*	30.2*	9.7*	PG9 binder DR=>67.1;PGV04 binding DR=i;PG126 DR counter=i
CN1CCN(c2ccc3c(c2)Oc2ccccc2CN(Cc2cn(Cc4cccc(C(F)(F)F)c4)nn2)S3(=O)=O)CC1	-0.5	.	0.6	-1.4	7.7	.	.	.
COc1ccc(C(=O)COC(=O)c2cccc(-n3cnnn3)c2)c(OC)c1	4.9	-1.0	1.7	-0.8	10.0	17.6*	5.8	9.0
COc1ccc(OC)c(NC(=O)Nc2nnc([C@@H]3O[C@H](CO)[C@@H](O)[C@H]3O)s2)c1	-3.1	0.2	0.5	-2.3	2.7	-1.7	.	.
Nc1nnc(SCC(=O)Nc2cc(F)ccc2F)s1	-4.0	-2.7	1.7	-1.0	-2.8	1.4	.	.
COc1ccc(C(=O)Nc2nnc(Cc3ccc(OC)c(OC)c3)s2)cc1	3.6	-3.9	-2.6	1.2	23.5	9.5*	10.9*	19.6*
Cc1c(CC(=O)NCC(C)C)c(=O)oc2cc3c(cc12)CCC(C)(C)O3	-2.2	-1.2	-2.0	-0.1	-6.5	1.2	.	.
COc1ccc2oc(C(=O)Nc3nc(C)cs3)c(C)c2c1	-0.7	-12.0	-8.6	-1.9	8.9	8.8*	13.2*	17.1*
O=C(Nc1nc2ccccc2c(=O)s1)c1ccc(F)cc1Cl	7.3	4.1	-5.4	2.8	-0.4	70.7*	60.0*	77.2*
SMILES	MBD2 DNA inh	DNMT1 inh	LEDGF integ inh	UHRF1 MBD2 ctr	rCAG RNA binder	PG9 binder	PG9 bind confirm	PGV04 counter	others
Cc1ccc2nc(-c3cc(-c4ccccc4)no3)cn2c1	1.9	27.5	-0.6	1.1	-0.8	22.6*	29.2*	27.8*	PG9 binder DR=>67;PGV04 binding DR=i;PG126 DR counter=>67
CCOc1ccc(-n2c(SCC(=O)NCc3ccco3)nc3ccccc3c2=O)cc1	8.2	-10.0	-2.9	2.7	3.6	16.7*	45.3*	52.5*
CCCSc1nc(C)c2cc(C)cc(C)c2n1	7.6	-1.3	1.7	2.7	1.5	0.3	.	.
Brc1ccc2ncc(Br)cc2c1	-3.9	2.2	2.8	0.1	0.3	12.2*	16.1*	22.9*
CC1(C)CN(Cc2ccccc2)C(=O)[C@H]1CC(=O)Nc1ccc(Br)cc1	0.8	-3.1	-6.5	-0.7	-0.1	-1.4	.	.
C[C@H](CO)N1C[C@H](C)[C@H](CN(C)S(=O)(=O)c2ccc3ccccc3c2)OCc2cnnn2CCCC1=O	2.9	6.1	-1.5	0.9	-0.2	-0.5	.	.
Cc1cccc(OCc2ccccc2)n1	-5.6	-1.3	0.3	0.6	1.5	-0.7	.	.
O=c1c2cc3cc(Cl)ccc3nc2ncn1CCc1c[nH]c2ccccc12	1.8	.	8.1	-0.8	6.9	.	.	.
CCCCN1C(=O)/C(=C/C=C2\Oc3ccccc3N2CC)SC1=S	0.8	19.9	-11.7	1.8	-14.8	0.6	.	.
CCc1ccc(NC(=O)CSc2nc3ccsc3c(=O)n2CCCCCC(=O)O)cc1	-3.5	0.5	-0.5	1.4	1.1	0.0	.	.
CCCCCNC(=O)C(c1ccncc1)n1c(=O)c(-c2ccco2)nc2ccccc21 (stereo unspecified)	-4.8	.	-0.6	-1.9	18.2	9.1*	3.7	5.0
N#Cc1c(-c2ccco2)nc(SCc2ccc(F)cc2)[nH]c1=O	-0.8	12.4	0.4	5.0	49.9*	32.6*	32.8*	37.0*
COc1ccc(/C(O)=C2/C(=O)C(=O)N(CCN(C)C)C2c2cccnc2)cc1C (stereo unspecified)	-1.1	1.9	1.2	-0.2	1.2	12.7*	21.7*	27.5*
